In PubChem BioAssay (NCATS):
Inconclusive results are not listed. Unmarked numbers belong to inactive results. The source made the active and inactive calls. Calls come from the whole dose curve; as a rule, active = well fitted inhibition curve with a large enough effect in the repeat runs; inconclusive = weak or mixed curves; inactive = no such curve, though single readings can be large or run the other way.

molecular target: Cytochrome P450 2C9 (Homo sapiens) (UniProt P11712); experiment: Cytochrome P450 family 2 subfamily C member 9 (CYP2C9) small molecule antagonists: luciferase biochemical (cell-free) qHTS assay (AID 1645842); settings: P450-Glo CYP2C9 enzyme assay, luciferin luminescence; series mostly up to 57.4 µM; activity change, negative = inhibition: at the top concentration; note: nearly all actives have a fitted effect of over 55% in size
Sequence (P11712 whole entry, looked up): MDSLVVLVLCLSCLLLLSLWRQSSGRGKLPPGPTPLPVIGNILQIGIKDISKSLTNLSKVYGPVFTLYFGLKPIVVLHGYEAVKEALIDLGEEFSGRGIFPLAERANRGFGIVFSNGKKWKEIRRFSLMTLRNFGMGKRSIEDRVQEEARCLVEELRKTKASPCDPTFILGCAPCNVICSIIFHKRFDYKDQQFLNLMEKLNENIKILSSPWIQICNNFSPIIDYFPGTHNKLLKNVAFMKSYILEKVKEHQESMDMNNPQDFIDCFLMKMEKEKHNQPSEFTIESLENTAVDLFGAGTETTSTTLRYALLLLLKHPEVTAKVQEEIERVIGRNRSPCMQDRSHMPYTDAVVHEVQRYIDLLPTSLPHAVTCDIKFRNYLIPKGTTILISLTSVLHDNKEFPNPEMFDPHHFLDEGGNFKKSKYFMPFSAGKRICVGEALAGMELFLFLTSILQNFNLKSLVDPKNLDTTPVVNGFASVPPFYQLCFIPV
Procedure, shortened: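 P450-Glo CYP2C9 system: proluciferin substrate with enzyme in mix containing 0.4% BSA, 10 min at room temperature, then NADPH regeneration solution added and incubated 1 h at 37C. Detection reagent stopped reaction; luminescence read after 20 min as RLU.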
% is set by controls: 0 for no effect and ±100 for the full control effect; potency is the fitted concentration of half-maximal effect.

| Structure (SMILES) | activity change, negative = inhibition [%] | Potency |
| --- | --- | --- |
| CC(C)c1cccc(C(C)C)c1NC(=O)Nc1ccc(Sc2ccc([N+](=O)[O-])cc2)cc1 | -0.901 | – |
| O=C(Nc1ccccc1)N1CCN(c2nc(-c3ccccc3)ns2)CC1 | – | 5.35 µM (active) |
| C=CC(=O)N1CCCC(n2nc(-c3ccc(Oc4ccccc4)cc3)c3c(N)ncnc32)C1 (centres undefined) | – | 3.79 µM (active) |
| CC(C)(O)c1ccn2c(-c3ccc(F)c(-c4ccc(F)cc4C#N)c3)cnc2c1F | – | 0.756 µM (active) |
| COc1ccc(C#Cc2ccc(C(=O)N3CCC[C@@H](CO)C3)cc2)cc1 | – | 21.3 µM (active) |
| COc1ccccc1OCCN1CC(COc2cccc3[nH]c4ccccc4c23)OCC1=O (centres undefined) | – | 0.849 µM (active) |
| c1ccc(-c2cnn3cc(-c4ccc(OCCN5CCOCC5)cc4)cnc23)cc1 | – | 3.38 µM (active) |
| C=CS(=O)(=O)O | -0.458 | – |
| COc1ccc2c(c1)C(C(=O)N(Cc1ccc(N(C)C)cc1)c1ccc(C(C)C)cc1)CCC2 (centres undefined) | – | 5.35 µM (active) |
| Fc1ccc(-c2nc(-c3ccccc3F)[nH]c2-c2ccncc2)cc1 | – | 1.69 µM (active) |
| CN(C)S(=O)(=O)c1ccc(NC(=S)N2CCC(C(O)(c3ccccc3)c3ccccc3)CC2)cc1 | – | 2.68 µM (active) |
| Clc1cccc(COc2cncc(N3CCNCC3)n2)c1 | -27.4 | – |
| O=c1[nH]c2ccc(C#CCN3CCC(Cc4ccccc4)CC3)cc2[nH]1 | – | 7.56 µM (active) |
| O=C(NCCCN1CCC2(CC1)OCc1ccccc12)[C@H]1CCCN1Cc1ccccc1 | -19.2 | – |
| CCn1c(=O)n([C@H]2CCCN(c3nccc(-c4cc5ccccc5o4)n3)C2)c2ccccc21 | – | 1.69 µM (active) |
| CNCCCC1(c2ccccc2)OC(C)(C)c2ccccc21 (centres undefined) | 1.05 | – |
| CCOC(=O)C1=Cc2ccc(C(F)(F)C(F)(F)F)cc2N=C(N)C1 | – | 12 µM (active) |
| O=[N+]([O-])c1ccc(Oc2ccc(N=C=S)cc2)cc1 | – | 16.9 µM (active) |
| COc1c(F)cccc1C(=O)N1C[C@@H](C)CC[C@H]1CNc1ccc(Br)cn1 | – | 5.35 µM (active) |
| CCN(CCNC(=O)Nc1ccccc1Br)c1cccc(C)c1 | – | 3.79 µM (active) |

| Structure (SMILES) | activity change, negative = inhibition [%] | Potency |
| --- | --- | --- |
| COC(C)=O | -2.61 | – |
| COc1cc(N2CCOCC2)ccc1NC(=O)c1csc(-c2cccnc2)n1 | 4.62 | – |
| NC(=O)c1nc(Nc2ccccc2)sc1NC(=O)C1CCCCC1 | – | 0.601 µM (active) |
| O=C(Nc1ccn(Cc2ccc(O)cc2C(F)(F)F)n1)c1c(F)cccc1F | – | 6.01 µM (active) |
| COCCN(C(=O)c1cc(OC)c(OC)c(OC)c1)c1nc(-c2ccccc2)cs1 | – | 4.77 µM (active) |
| Cc1ccnc(NC(=O)C(C)c2cccc(C(=O)c3ccccc3)c2)c1 (centres undefined) | – | 10.7 µM (active) |
| Cc1cnn(-c2ccccc2)c1NC(=O)COCc1ccccc1 | – | 10.7 µM (active) |
| CCc1ccc(-c2nc(CSCC(=O)NCCc3ccccc3)c(C)o2)cc1 | – | 8.49 µM (active) |
| C[C@@H]1C[C@H](C)CN(CCC(=O)Nc2ccc(Br)cc2)C1 | -5.55 | – |
| CN1CC(O)c2cc(N=NC(N)=O)c(O)cc21 (centres undefined) | -2.9 | – |
| O=S(=O)(O)Oc1ccc(C(c2ccc(OS(=O)(=O)O)cc2)c2ccccn2)cc1 | 2.28 | – |
| COc1cc(C(=O)NCC2(N(C)C)CCCC2)cc(OC)c1OCc1ccccc1 | 0.303 | – |
| OC1CCC(Nc2nc(-c3ccccc3)nc3[nH]ccc23)CC1 (centres undefined) | – | 2.68 µM (active) |
| CC#C[C@@H](CC(=O)O)c1ccc(OCc2ccc(CN3CCC4(C=Cc5ccccc54)CC3)s2)cc1 | – | 23.9 µM (active) |
| Cc1c(Cl)cccc1S(=O)(=O)Nc1nc(NCCc2ccccc2)nc2c1CN(Cc1ccccc1)CC2 | – | 6.01 µM (active) |
| O=C(Nc1cccc([N+](=O)[O-])c1)c1cccc(S(=O)(=O)N2CCCCCC2)c1 | – | 6.01 µM (active) |
| O=C(N[C@H](Cc1cscn1)C(=O)N[C@@H](CC1CCCCC1)[C@@H](O)[C@@H](O)C1CC1)c1nc2ccccc2[nH]1 | – | 1.34 µM (active) |
| Cc1cccc(-c2[nH]ncc2-c2ccnc3ccccc23)n1 | – | 9.52 µM (active) |
| CCNc1nc(Nc2cc(F)c(C(=O)N3CCOCC3)cc2OC)ncc1C(F)(F)F | – | 1.9 µM (active) |
